# In publication PMC4336329 (PLoS ONE, 2015):
# About 14,000 (4.5%) of roughly 310,000 compounds showed an effect of 50% or more. The effect is printed as a negative number. Many of the other results were omitted from the sample, so strong results are more common in it than they were.
# Molecular target: human ether-à-go-go-related gene (hERG) potassium channel (human, UniProt Q12809)
# Assay: primary screen, population patch clamp on CHO cells stably expressing hERG; higher = less effect of the substance
# 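Note: peak tail current of the secondary pulse compared with the same well before compound.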
# Sequence of human ether-à-go-go-related gene (hERG) potassium channel (Q12809 whole entry, looked up): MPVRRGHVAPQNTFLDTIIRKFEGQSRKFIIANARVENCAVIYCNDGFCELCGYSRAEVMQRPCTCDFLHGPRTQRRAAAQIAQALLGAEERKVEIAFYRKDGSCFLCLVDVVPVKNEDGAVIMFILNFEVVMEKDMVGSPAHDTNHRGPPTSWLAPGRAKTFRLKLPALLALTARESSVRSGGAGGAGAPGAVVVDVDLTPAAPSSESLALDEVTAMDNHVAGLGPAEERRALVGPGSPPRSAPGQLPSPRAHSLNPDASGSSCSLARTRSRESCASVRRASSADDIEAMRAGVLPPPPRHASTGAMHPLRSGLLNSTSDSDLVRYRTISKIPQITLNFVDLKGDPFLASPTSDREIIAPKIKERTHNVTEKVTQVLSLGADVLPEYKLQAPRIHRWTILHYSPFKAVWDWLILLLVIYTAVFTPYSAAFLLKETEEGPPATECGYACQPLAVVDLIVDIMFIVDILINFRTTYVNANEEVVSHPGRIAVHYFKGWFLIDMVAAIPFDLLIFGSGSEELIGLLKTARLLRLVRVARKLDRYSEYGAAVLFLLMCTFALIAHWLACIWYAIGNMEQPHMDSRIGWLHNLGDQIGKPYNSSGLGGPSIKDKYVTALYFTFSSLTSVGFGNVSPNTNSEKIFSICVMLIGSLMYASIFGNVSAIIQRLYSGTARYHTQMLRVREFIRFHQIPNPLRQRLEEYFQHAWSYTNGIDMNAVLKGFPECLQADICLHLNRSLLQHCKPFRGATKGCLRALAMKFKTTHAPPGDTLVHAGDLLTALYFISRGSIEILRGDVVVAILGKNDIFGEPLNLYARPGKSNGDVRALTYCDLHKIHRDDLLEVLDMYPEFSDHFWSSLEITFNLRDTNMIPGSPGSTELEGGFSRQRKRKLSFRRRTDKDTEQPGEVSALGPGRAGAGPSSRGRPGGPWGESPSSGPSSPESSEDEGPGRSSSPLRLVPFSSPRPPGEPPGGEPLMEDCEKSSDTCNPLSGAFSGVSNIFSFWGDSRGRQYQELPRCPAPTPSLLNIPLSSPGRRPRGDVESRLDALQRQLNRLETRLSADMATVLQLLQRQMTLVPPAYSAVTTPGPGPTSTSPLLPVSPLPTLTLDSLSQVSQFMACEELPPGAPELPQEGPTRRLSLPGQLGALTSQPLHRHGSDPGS
row,Compound,"hERG current change (%, negative = inhibition) at 10uM [%]"
1,Cc1cnccc1CN(C)Cc1cn(C)nc1-c1ccc(Oc2ccccc2)cc1,-27.4
2,O=C(CN(Cc1ccco1)C(=O)CNS(=O)(=O)c1ccc(F)cc1)NCc1ccccc1,-28.4
3,CCOC(=O)N1CCC(N2C(=O)c3ccccc3C2Nc2cc(OC)c(OC)c(OC)c2)CC1 (centres unmarked),-17.8
4,Nc1cccnc1S(=O)(=O)c1cccc(C(F)(F)F)c1,5.59
5,Cc1cccc(Cn2c(SCC(=O)Nc3ccccc3)nc3c2c(=O)[nH]c(=O)n3C)c1,-30.2
6,Cc1ccc(NC(=O)C2(C)Cc3ccccc3C(=O)O2)cc1 (centres unmarked),-5.03
7,CCN1Cc2c(/C=C/c3ccccc3)nc3ccc(OC)cc3c2N(c2cccc(Cl)c2)C1,-12.5
8,CC(Oc1ccc(C#N)cc1)C(=O)c1ccc(F)c(F)c1 (centres unmarked),-51.6
9,Fc1cccc(Cc2noc(CN3CCC(c4ccncc4)CC3)n2)c1,-21.4
10,CN(Cc1cccc(Cl)c1Cl)c1ccc(S(=O)(=O)N2CCCCC2)cc1[N+](=O)[O-],5.82
11,CCCCCCCn1c2c(c(=N)c3ccccc31)CCC2.I,-81.4
12,CCc1ccc(OCC2NCCc3cc(OC)c(OC)cc32)cc1 (centres unmarked),-45.2
13,COc1ccc(S(=O)(=O)N(CC(=O)NCc2cccnc2)c2ccc(C)cc2)cc1OC,-10
14,Nc1ccc(-c2cnc[nH]2)cc1[N+](=O)[O-],-0.302
15,COc1cc(OC)cc(C(=O)OCC(=O)NCc2ccco2)c1,2.94
16,C/C(=N/OC(=O)CC(C)C)c1cc(-c2ccc(Cl)cc2)no1,15
17,O=C(CN1CCN(Cc2ccc(Cl)cc2)CC1)N/N=C/c1ccccc1F,-68.7
18,FC(F)(F)C1=CC(c2ccc(Cl)cc2)=NCCN1,-16.1
19,COc1ccc(NC(=O)COC(=O)c2cc(Cl)ccc2O)cc1S(=O)(=O)N1CCCCC1,10.5
20,COc1ccc(C(=S)N2CCOCC2)cc1OC(=O)c1cc(OC)c(OC)c(OC)c1,16.2
21,COc1ccc(S(=O)(=O)NCc2ccccn2)cc1NC(=O)c1ccc(C)cc1,-16.5
22,N#Cc1c(Cl)nsc1NC(=O)c1ccccc1,8.24

row,Compound,"hERG current change (%, negative = inhibition) at 10uM [%]"
1,CSc1nc(=S)n(-c2ccccc2)c(C)c1C(C)=O,11.9
2,COc1cccc(OC)c1OCCNCC1CSc2ccccc2O1.Cl (centres unmarked),-53.6
3,CN1CCCN(C(=O)/C=C/c2ccc(F)cc2)CC1,-23.7
4,COc1ccc(NC(=O)CSCC(=O)N=c2sccn2C)cc1,11
5,O=Cc1ccccc1-c1cn(CN2C(=O)c3ccccc3C2=O)nn1,3.42
6,CCOC(=O)C1(CCc2ccccc2)CCN(Cc2ccc3c(c2)OCCO3)CC1,-84.4
7,CCOc1cc(CN2CCN(c3ccc(C(C)=O)cc3)CC2)ccc1OC,-23.5
8,O=S(=O)(c1ccccc1)N1CCN(c2cc(-c3ccccc3)nc3ncnn23)CC1,-11.8
9,O=C(O)/C(=C\c1c(C(=O)O)[nH]c2cc(Cl)cc(Cl)c12)c1ccccc1,13.3
10,CCN(CC(=O)NCc1cccs1)S(=O)(=O)c1cccc(Br)c1,11.9
11,O=C1CCc2cc(S(=O)(=O)NC3CCCCC3)ccc2N1,-19.3
12,O=C(Nc1ccccc1N1CCN(C(=O)c2ccccc2)CC1)c1ccccc1Cl,-78.8
13,Cc1cc(C(=O)CN2C(=O)NC3(CCCC3)C2=O)c(C)n1-c1ccc2c(c1)OCO2,-28.5
14,O=C(Oc1ccc2ccccc2c1)c1cncc(Br)c1,-11.6
15,O=C(COc1ccc(S(=O)(=O)NC2CCCCC2)cc1)NC1CCCC1,-8.19
16,CCOC(=O)C1CCN(Cc2cnc(Oc3ccc(N)cc3)s2)CC1,-10.6
17,O=C(O)c1cc(NS(=O)(=O)c2ccc(NCc3ccccc3)c([N+](=O)[O-])c2)cc(C(=O)O)c1,20.9
18,COc1ccc(NC(=O)CCN2CCN(C/C=C/c3ccccc3)CC2)cc1,-77.3
19,CCOc1ccc(-c2c[n+]3c(n2-c2ccccc2)CCCCC3)cc1.[Br-],-64.7
20,Cc1cc2c(cc1S(=O)(=O)N(C)C1CCCCC1)OCC(=O)N2,7.2
21,COC(=O)c1cccc(Cn2cc([N+](=O)[O-])cn2)c1,8.41
22,O=C(CSc1nc(-c2ccccc2)cc(=O)[nH]1)Nc1ccccc1,18

row,Compound,"hERG current change (%, negative = inhibition) at 10uM [%]"
1,COc1cccc(-c2nc(CS(=O)(=O)CC(=O)NCCCN3CCN(C)CC3)c(C)o2)c1,3.5
2,O=C(CNC(=O)c1ccco1)OCc1ccc(C(=O)c2ccccc2)cc1,-69.2
3,CCOc1ccccc1CNS(=O)(=O)c1cc(-c2cc(C)no2)ccc1C,-19
4,COc1cccc(CNC(=O)CCC2CCCN(C(=O)C3CCOCC3)C2)c1 (centres unmarked),1.51
5,COc1ccccc1Nc1nc(NCCO)nc(N)c1[N+](=O)[O-],2.88
6,CN(C)S(=O)(=O)c1ccc(N2CCCC2)c(C(=O)NCc2ccccc2)c1,-10
7,COC(=O)C1=C(C(=O)OC)[C@@H]2N(C)c3ccccc3[C@@]23C[C@@H](C(=O)OC)N(C(=O)C2CCC2)C3=N1,-29.7
8,Cc1cccc(NS(=O)(=O)c2cc(Cl)ccc2Cl)n1,22.2
9,COc1ccc(NC(C)=O)cc1S(=O)(=O)N1CCN(C(=O)c2ccccc2F)CC1,-7.16
10,Cc1nc2ccccn2c1C(=O)N/N=C/c1ccccc1,11.6
11,COc1ccc(C(CCNCc2ccc(OC)c(OC)c2)c2ccc(F)cc2)cc1 (centres unmarked),-71.3
12,O=C(COC(=O)C1CCCC1)Nc1ncc(Cl)cc1Cl,5.91
13,CC(C)(C)C(=O)N1c2ccccc2CCc2ccccc21,-0.0543
14,c1ccc(Cn2c(NCc3ccco3)nc3ccccc32)cc1,-51
15,CSc1ccc(-c2nc(CN3CCCCC3c3cccnc3)c(C)o2)cc1 (centres unmarked),-19.8
16,CCc1cc2c(Sc3nc4ccccc4s3)ncnc2s1,16.9
17,Cc1ccc(-c2[nH]ncc2CNCCc2cnn(-c3ccccc3)c2)cc1C,-66.4
18,COc1ccc(-n2c(CN3CCN(Cc4ccccc4)CC3)nc3ccc([N+](=O)[O-])cc3c2=O)c(OC)c1,-51.1
19,Cc1ccc(-c2nc(CS(=O)CC(=O)NC3CC3)c(C)o2)cc1 (centres unmarked),6.39
20,O=C(NCc1ccccc1)/C(=C/c1ccccc1)NC(=O)c1ccco1,-24.6
21,O=C(O)C(=O)O.c1ccc(COc2ccc(OCCCN3CCCCC3)cc2)cc1,-78.3
22,CCN(CC(=O)Nc1c(F)cccc1F)C(=O)CCNC(=O)c1ccc([N+](=O)[O-])cc1,-55.4

row,Compound,"hERG current change (%, negative = inhibition) at 10uM [%]"
1,CCOC(=O)c1cnc2c(ccc3ccccc32)c1NCCO,-26.4
2,OC(CN1CCN(C(c2ccccc2)c2ccccc2)CC1)c1ccc(Br)cc1 (centres unmarked),-28.8
3,COC(=O)C(c1ccccc1)N1CCCCCC1.Cl (centres unmarked),10.8
4,Cc1ccc(CC(=O)N2CCN(S(=O)(=O)c3ccccc3)CC2)cc1C,-55.5
5,CCCCC(=O)Nc1ccc2c(c1)C(=O)NC2=O,2.21
6,Fc1ccc(Nc2c3c(nc4ccccc24)CCC3)cc1,-64.3
7,Cc1ccc2nc3c(nc2c1C)C(O)=C3O,6.68
8,CN(Cc1ccccc1N1CCCC1)C(=O)c1cc2cc(Cl)ccc2o1,-13.4
9,COc1ccc(C2c3ccc4ccccc4c3Oc3ncn(CCO)c(=N)c32)cc1OC (centres unmarked),-45.7
10,COc1ccc(CCN(C)C(=O)C2CCN(Cc3ccccc3)CC2)cc1OC.O=C(O)C(=O)O,3.36
11,Cc1[nH]c2ccc(C(=O)N3CCN(c4ccccn4)CC3)cc2c1C,-2.92
12,Cc1ccc(N(C(=O)Cc2cccs2)C(C(=O)NCC2CCCO2)c2ccncc2)cc1 (centres unmarked),11.5
13,O=C(O)C1CC=CCC1C(=O)Nc1cccc(C(=O)N2CCCCC2)c1 (centres unmarked),-5.25
14,COc1cccc2c1OCC([C@@H]1C[C@H]3CN(Cc4cccc(Cl)c4)C(=O)[C@]34CCCN14)=C2,-45.2
15,Cc1c(N=Cc2c(O)n(Cc3ccc(F)cc3)c(=O)[nH]c2=O)c(=O)n(-c2ccccc2)n1C,-26
16,CCc1ccc(Nc2n[n+](-c3ccccc3)c(/C=C/c3ccccc3)s2)cc1.[Cl-],-69
17,Cc1cc(C)nc(N2CCN(c3ccc(F)cc3)CC2)n1,13.2
18,Cc1ccc2oc(C(=O)N(C)Cc3ccc(C)o3)c(C)c2c1,10.6
19,COc1cc(/C=N/NC(=O)c2ccc(Cl)cc2)ccc1OCC(=O)N1CC(C)OC(C)C1 (centres unmarked),-18.3
20,O=C(NC1CC1)C1=C[C@H](c2ccc(C(F)(F)F)cc2)C[C@H](OCc2ccc(CO)cc2)O1,-42.7
